# From PubChem BioAssay
# Records with an inconclusive call do not appear. Activity calls are given as the source filed them.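 The calls were made as follows, unless noted: active = normalized viability below 100% at a tested concentration; inactive = the rest.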
# Columns and labels:
# [1] = viability loss in pontine glioma line – cell-based, SU-DIPG-XVII, MIPE5.0, CellTiter-Glo, qHTS, dose response (AID 1347060; cut-off not given, nearly all actives have AC50 up to about 26 µM;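 also: cells exposed to compound for 48 hours before viability readout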); conditions: CellTiter-Glo ATP luminescence
# [2] = viability loss in pontine glioma line – cell-based, JHH-DIPG-1, MIPE4.0, CellTiter-Glo, qHTS, dose response (AID 1347062; cut-off not given, nearly all actives have AC50 up to about 27 µM;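 also: cells exposed to compound for two days before readout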); conditions: JHH-DIPG-1 viability, CellTiter-Glo ATP luminescence
# [3] = viability loss in pontine glioma line – cell-based, SU-DIPG-IV, MIPE4.0, CellTiter-Glo, qHTS, dose response (AID 1347063; cut-off not given, nearly all actives have AC50 up to about 30 µM;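 also: compound exposure lasted 48 hours before the viability readout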); conditions: CellTiter-Glo ATP luminescence
# [4] = viability loss in pontine glioma line – cell-based, SU-DIPG-XXV, MIPE5.0, CellTiter-Glo, qHTS, dose response (AID 1347065; cut-off not given, nearly all actives have AC50 up to about 26 µM;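 also: cells exposed to compound for 48 hours before ATP readout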); conditions: CellTiter-Glo ATP luminescence
# [5] = growth inhibition of DIPG cells – cell-based, MIPE4.0 library, CellTiter-Glo luminescence, qHTS (AID 1347066; cut-off not given, nearly all actives have AC50 up to about 30 µM;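 also: cells exposed to compound for 48 hours before readout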); conditions: SU-DIPG-VI viability, CellTiter-Glo ATP luminescence
# [6] = JHH-DIPG-1 glioma cell viability, MIPE5.0 library, CellTiter-Glo luminescence, qHTS (AID 1347067; cut-off not given, nearly all actives have AC50 up to about 26 µM;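 also: cells exposed to compound for 48 hours before readout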); conditions: JHH-DIPG-1 glioma viability, CellTiter-Glo ATP luminescence
# [7] = growth inhibition of DIPG cells – cell-based, MIPE5.0 library, qHTS (AID 1347068; cut-off not given, nearly all actives have IC50 up to about 30 µM;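 also: cells exposed to compound for 48 hours before viability readout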); conditions: SU-DIPG-XXV viability
# [8] = compounds altering HSF1 focus formation in cells – imaging, Selleck Cancer Library (AID 1347162; in the data active = plate-normalised HSF1 focus index below about 0.46); conditions: human cells, HSF1 nuclear foci imaging, at 10 µM; SSMD: measured here: HSF1 foci SSMD mean; cell count: measured here: cell number; plate-normalised HSF1 focus index: stronger effect = lower value
# [9] = drug combination growth inhibition, ovarian cancer – cell-based, oncology-focused library, rucaparib conditional, profiling panel (AID 1508598); conditions: patient-derived ovarian cancer cells, CellTiter-Glo viability, 144 h, stronger effect = lower value
# [10] = viability loss with induced miR-34 in A549 – imaging, A549 dox-inducible miR-34, nuclei and caspase counts, primary screen (AID 1347080;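 active = compounds whose cell count with miR-34 switched on is under 0.7 times the count with it off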); conditions: A549 miR-34 inducible, Hoechst nuclei count, 48 h
# [11] = MELAS cybrid and Rieske KO viability enhancers – cell-based, MELAS cybrids, Rieske KO mouse fibroblasts, CellTiter-Glo, primary screen (AID 1508586;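 active = mean z-score across replicates of 1.96 or higher in either the MELAS or the Rieske mutant cell line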;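 also: z relative to plate mean and SD of compound and empty wells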); conditions: low glucose
# [12] = growth inhibition, single agent or in combination, cell-based, chromothripsis tumors, cisplatin or BGB combos (AID 1671449; in the data active = inhibition above about 80%;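 also: cells exposed for 96 hours; 0% = vehicle DMSO and 100% = killing by high DMSO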); conditions: LFS_MB_P medulloblastoma cells
# [13] = growth inhibition, single agent and combos, cell-based, chromothripsis tumors, cisplatin or BGB combos (AID 1671450; in the data active = inhibition above about 80%;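 also: cells exposed to compound for four days; 0% = vehicle DMSO and 100% = cell killing by high DMSO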); conditions: HDN33 neuroblastoma cells, stronger effect = higher value
# [14] = growth inhibition, single agents and combos, ICB984, cell-based, cisplatin or BGB combos, synergistic combos for chromothripsis tumors (AID 1671451; call rule not given here;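 also: cells exposed for 96 hours before readout; 0% = vehicle DMSO and 100% = killing by high DMSO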); conditions: ICB984 medulloblastoma cells, drug combinations, stronger effect = higher value
# [15] = growth inhibition, single agents and combos, HTB85, cell-based, BGB or cisplatin IC20 combos, synergistic combos for chromothripsis tumors (AID 1671453; in the data active = inhibition above about 80%;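 also: cells exposed for 96 hours before readout; 0% = vehicle DMSO and 100% = high DMSO killing control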); conditions: HTB85 osteosarcoma cells, drug combinations, stronger effect = higher value
# [16] = growth inhibition, MDA-MB-436, cell-based, BGB or cisplatin combos, synergistic combos for chromothripsis tumors (AID 1671458; call rule not given here;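 also: cells exposed for 96 hours; 0% = vehicle DMSO and 100% = killing by high DMSO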); conditions: MDA-MB-436 breast carcinoma growth inhibition, drug combinations, stronger effect = higher value
# [17] = BT084 cell growth, single and combined drugs, ICGC_MB145, cisplatin and BGB IC40 combos (AID 1671461; in the data active = inhibition above about 80%;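 also: cells exposed to drugs for 96 hours; 0% = vehicle DMSO and 100% = high DMSO full killing control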); conditions: BT084 medulloblastoma cells, drug combinations, stronger effect = higher value
# [18] = RCMB18 cell growth, single agent and combined, cisplatin and BGB IC40 combos (AID 1671462; in the data active = inhibition above about 80%;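 also: cells exposed to compound for four days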); conditions: RCMB18 medulloblastoma cells, stronger effect = higher value
# [19] = CRL1545 cell growth, single agent and combined, cisplatin and BGB IC20 combos (AID 1671464; in the data active = inhibition above about 80%;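 also: cells exposed to compound for 96 hours before readout; 0% = vehicle DMSO and 100% = high DMSO killing control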); conditions: CRL1545 osteosarcoma cells, stronger effect = higher value
# [20] = measured here: with BGB IC20 combination, at 0.5 µM
# [21] = measured here: with cisplatin IC20 combination, at 0.5 µM
smiles,measurement,setting,value
CC1(C)CCC(c2ccc(Cl)cc2)=C(CN2CCN(c3ccc(C(=O)NS(=O)(=O)c4ccc(N[C@H](CCN5CCOCC5)CSc5ccccc5)c(S(=O)(=O)C(F)(F)F)c4)cc3)CC2)C1,AC50,[1],8.33 µM (active)
same,AC50,[2],18.7 µM (active)
same,AC50,[3],2.09 µM (active)
same,AC50,[4],0.148 µM (active)
same,AC50,[5],0.59 µM (active)
same,AC50,[6],7.42 µM (active)
same,IC50,[7],3.32 µM (active)
same,SSMD,[8],-3.49
same,cell count,[8],6830
same,plate-normalised HSF1 focus index,[8],0.875 (inactive)
same,viability,"[9]; at 0.000305 µM, OCI-C5x cells, with rucaparib 10 µM, 100% = cells with rucaparib alone",37.1% (active)
same,viability,"[9]; at 0.000305 µM, OCI-C5x cells, without rucaparib",78.4% (active)
same,viability,"[9]; at 0.000305 µM, OCI-P5x cells, with rucaparib 20 µM, 100% = cells with rucaparib alone",132% (inactive)
same,viability,"[9]; at 0.000305 µM, OCI-P5x cells, without rucaparib",120% (inactive)
same,viability,"[9]; at 0.00122 µM, OCI-C5x cells, with rucaparib 10 µM, 100% = cells with rucaparib alone",12.7% (active)
same,viability,"[9]; at 0.00122 µM, OCI-C5x cells, without rucaparib",34.9% (active)
same,viability,"[9]; at 0.00122 µM, OCI-P5x cells, with rucaparib 20 µM, 100% = cells with rucaparib alone",118% (inactive)
same,viability,"[9]; at 0.00122 µM, OCI-P5x cells, without rucaparib",106% (inactive)
same,viability,"[9]; at 0.00488 µM, OCI-C5x cells, with rucaparib 10 µM, 100% = cells with rucaparib alone",32.2% (active)
same,viability,"[9]; at 0.00488 µM, OCI-C5x cells, without rucaparib",62.4% (active)
same,viability,"[9]; at 0.00488 µM, OCI-P5x cells, with rucaparib 20 µM, 100% = cells with rucaparib alone",127% (inactive)
same,viability,"[9]; at 0.00488 µM, OCI-P5x cells, without rucaparib",105% (inactive)
same,viability,"[9]; at 0.0195 µM, OCI-C5x cells, with rucaparib 10 µM, 100% = cells with rucaparib alone",19.9% (active)
same,viability,"[9]; at 0.0195 µM, OCI-C5x cells, without rucaparib",46.8% (active)
same,viability,"[9]; at 0.0195 µM, OCI-P5x cells, with rucaparib 20 µM, 100% = cells with rucaparib alone",110% (inactive)
same,viability,"[9]; at 0.0195 µM, OCI-P5x cells, without rucaparib",101% (inactive)
same,viability,"[9]; at 0.0781 µM, OCI-C5x cells, with rucaparib 10 µM, 100% = cells with rucaparib alone",14.8% (active)
same,viability,"[9]; at 0.0781 µM, OCI-C5x cells, without rucaparib",15.9% (active)
same,viability,"[9]; at 0.0781 µM, OCI-P5x cells, with rucaparib 20 µM, 100% = cells with rucaparib alone",110% (inactive)
same,viability,"[9]; at 0.0781 µM, OCI-P5x cells, without rucaparib",102% (inactive)
same,viability,"[9]; at 0.313 µM, OCI-C5x cells, with rucaparib 10 µM, 100% = cells with rucaparib alone",10.6% (active)
same,viability,"[9]; at 0.313 µM, OCI-C5x cells, without rucaparib",18.4% (active)
same,viability,"[9]; at 0.313 µM, OCI-P5x cells, with rucaparib 20 µM, 100% = cells with rucaparib alone",100% (inactive)
same,viability,"[9]; at 0.313 µM, OCI-P5x cells, without rucaparib",92.1% (active)
same,viability,"[9]; at 1.25 µM, OCI-C5x cells, with rucaparib 10 µM, 100% = cells with rucaparib alone",10.8% (active)
same,viability,"[9]; at 1.25 µM, OCI-C5x cells, without rucaparib",15.2% (active)
same,viability,"[9]; at 1.25 µM, OCI-P5x cells, with rucaparib 20 µM, 100% = cells with rucaparib alone",90.1% (active)
same,viability,"[9]; at 1.25 µM, OCI-P5x cells, without rucaparib",88.9% (active)
same,viability,"[9]; at 5 µM, OCI-C5x cells, with rucaparib 10 µM, 100% = cells with rucaparib alone",4.72% (active)
same,viability,"[9]; at 5 µM, OCI-C5x cells, without rucaparib",11.9% (active)
same,viability,"[9]; at 5 µM, OCI-P5x cells, with rucaparib 20 µM, 100% = cells with rucaparib alone",0.895% (active)
same,viability,"[9]; at 5 µM, OCI-P5x cells, without rucaparib",10.5% (active)
CN(C)CCN1C(=O)c2cccc3cc(N)cc(c23)C1=O,AC50,[1],20.9 µM (active)
same,AC50,[2],23.5 µM (active)
same,AC50,[3],18.7 µM (active)
same,AC50,[4],18.6 µM (active)
same,fold change,"[10]; stronger effect = lower value, cell number ratio, induced over uninduced",1.2 (inactive)
same,fold change,[10]; measured here: relative caspase fold change +Dox/-Dox,0.74
same,cell count,"[10]; measured here: total cells with miR-34 induction, stronger effect = lower value",1750
same,cell count,[10]; measured here: total cells without miR-34 induction,1460
same,z-score,"[11]; MELAS cybrid survival, CellTiter-Glo 48 h, stronger effect = higher value",-0.14 (inactive)
same,z-score,"[11]; Rieske KO mouse fibroblast survival, CellTiter-Glo 72 h",-0.182
same,inhibition,"[12]; at 0.5 µM, stronger effect = higher value",-4.37% (inactive)
same,inhibition,"[12]; measured here: combination with BGB IC20, at 0.005 µM",-27.8%
same,inhibition,"[12]; measured here: combination with BGB IC40, at 0.005 µM",-17.6%
same,inhibition,"[12]; measured here: combination with BGB IC40, at 0.05 µM",-30.5%
same,inhibition,"[12]; measured here: combination with cisplatin, at 0.5 µM, stronger effect = higher value",-36.3%
same,inhibition,"[12]; measured here: combination with cisplatin, at 5 µM, stronger effect = higher value",4.24%
same,inhibition,"[13]; BGB combo, at 5 µM",41.4%
same,inhibition,[13]; at 0.5 µM,-23.5% (inactive)
same,inhibition,"[13]; cisplatin combo, at 5 µM",48.1%
same,inhibition,[13]; [20],-27.7%
same,inhibition,[13]; [21],-18.1%
same,inhibition,"[13]; single agent, at 5 µM",62.5%
same,inhibition,"[14]; BGB IC20 combo, at 0.005 µM",-11.5%
same,inhibition,"[14]; BGB IC40 combo, at 0.005 µM",-22.2%
same,inhibition,"[14]; BGB IC40 combo, at 0.05 µM",-11.5%
same,inhibition,[14]; at 0.5 µM,-22.6% (inactive)
same,inhibition,"[14]; cisplatin combo, at 0.05 µM",-15.5%
same,inhibition,"[14]; cisplatin combo, at 0.5 µM",-16.6%
same,inhibition,"[14]; cisplatin combo, at 5 µM",-25.7%
same,inhibition,"[14]; measured here: 5 uM single agent, at 5 µM",-8.29%
same,inhibition,[15]; at 0.5 µM,-12.9% (inactive)
same,inhibition,"[15]; measured here: with BGB IC20, at 0.5 µM",-26.5%
same,inhibition,"[15]; measured here: with BGB IC20, at 5 µM",10.3%
same,inhibition,"[15]; measured here: with cisplatin IC20, at 0.5 µM",-16.4%
same,inhibition,"[15]; measured here: with cisplatin IC20, at 5 µM",6%
same,inhibition,"[15]; single agent, at 5 µM",33.7%
same,inhibition,[16]; at 0.5 µM,-8.14% (inactive)
same,inhibition,"[16]; measured here: BGB combination, at 0.5 µM",-8.98%
same,inhibition,"[16]; measured here: BGB combination, at 5 µM",10.1%
same,inhibition,"[16]; measured here: cisplatin combination, at 0.5 µM",-20.8%
same,inhibition,"[16]; measured here: cisplatin combination, at 5 µM",21.8%
same,inhibition,[17]; at 0.5 µM,-6.16% (inactive)
same,inhibition,"[17]; cisplatin combination, at 0.5 µM",-21.8%
same,inhibition,"[17]; cisplatin combination, at 5 µM",-12.3%
same,inhibition,"[17]; measured here: BGB IC40 combination 0.05 uM, at 0.05 µM",-42.3%
same,inhibition,"[17]; single agent, at 5 µM",-40.8%
same,inhibition,[18]; at 0.5 µM,-2.53% (inactive)
same,inhibition,"[18]; cisplatin combo, at 5 µM",-21%
same,inhibition,"[18]; measured here: BGB IC40 combination, at 0.05 µM",-28.2%
same,inhibition,"[18]; measured here: combination with cisplatin, at 0.5 µM",2.14%
same,inhibition,"[18]; single agent, at 5 µM",-32.9%
same,inhibition,[19]; at 0.5 µM,-31.5% (inactive)
same,inhibition,[19]; [20],-17.6%
same,inhibition,[19]; [21],-40.7%
same,inhibition,"[19]; single agent, at 0.05 µM",-14.5%
same,inhibition,"[19]; single agent, at 5 µM",59.5%
